An excerpt weighted towards active compounds, which were near 7.8% of everything screened.
MITF inh = blocks MITF activity; TRPM1 promoter luciferase, luminescence, 24 h; inhibition, % (test concentration not listed); 37,000 compounds, 0.28% hits; AID 2240; in the data active = inhibition above about 85%; inconclusive = no clear call, values can overlap the other calls; inactive = below about 68%;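 also: human melanocyte line stably carrying TRPM1 promoter luciferase reporter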
NOMO-1 viab = STK33 inhibitor candidate reducing NOMO-1 cell viability. NOMO-1 AML viability, CellTiter-Glo luminescence, 72 h. inhibition, % (no concentration beside the values). 37,000 compounds, 7.5% hits; in the data active = inhibition above about 80%; inconclusive = no clear call, values can overlap the other calls
PD-1 reversal = activators reversing PD-1 mediated T-cell inhibition | activation, % (concentration not given with the values) | 29,000 tested, under 10 active | primary human CD4 T cells, PD-L1 beads, CellTiter-Glo 96 h; call rule not given here;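 also: 0% = median vehicle wells and 100% = positive control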
Hedgehog inh = blocks Sonic Hedgehog signaling. inhibition, % (no concentration beside the values). 22,000 compounds, 2.1% hits. Shh-LIGHT2 Gli-luciferase reporter, 30 h;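 active = mean inhibition across valid replicates above about 65%, limit read from the data; inconclusive = mean under the limit, yet half or more replicates past it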;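 also: pathway switched on by Shh-conditioned medium diluted 1 in 25 in low serum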
Active calls of the source: *.

`COc1cc(NC(=O)COc2ccccc2Cl)ccc1NC(=O)c1cc2ccccc2o1` gave MITF inh -31, NOMO-1 viab 104* and PD-1 reversal -3.
`CC(=O)OC1C(C)OC(OC2C(CO)OC(OC(=O)[C@]34CCC(C)(C)CC3C3=CCC5[C@@]6(C)CC[C@H](OC7OC(CO)C(OC8OC(CO)C(OC9OCC(O)C(O)C9O)C(O)C8O)C(O)C7O)[C@@](C)(CO)C6CC[C@@]5(C)[C@]3(C)CC4)C(OC3OC(C)C(O)C(O)C3O)C2O)C(O)C1O` (some centres not stated) gave Hedgehog inh 4.
`C[C@@H]1CN([C@@H](C)CO)C(=O)c2cc(NC(=O)Nc3ccc(C(F)(F)F)cc3)ccc2O[C@H]1CN(C)C(=O)Nc1ccc(C(F)(F)F)cc1` gave MITF inh 47, NOMO-1 viab 105*, PD-1 reversal -7 and Hedgehog inh 10.
For CCCNC(=O)[C@H]1O[C@@H]1C(=O)N[C@H](C(=O)N1CCC[C@H]1C(=O)OC)C(C)CC (some centres not stated) the results were MITF inh 70, NOMO-1 viab 141*, PD-1 reversal -49 and Hedgehog inh 23.
Screening CCOC(=O)COc1ccc2c(=O)c(-c3ccccc3OC)c(C(F)(F)F)oc2c1 returned MITF inh 0, NOMO-1 viab 93* and PD-1 reversal -4.
Screening Cc1ccc(S(=O)(=O)NCC(=O)N2CCC(C)CC2)cc1 returned MITF inh 4, NOMO-1 viab 2 and PD-1 reversal 2.
For CC(CC(O)C1OC1(C)C)[C@@H]1CCC2(C)C3=CCC4C(C)(C)C(=O)CCC4(C)C3CC[C@@]12C (some centres not stated) the results were MITF inh 60, NOMO-1 viab 101* and Hedgehog inh 23.
For COc1cc(/C=C2/SC(=Nc3cc(C)cc(C)c3)NC2=O)cc(Br)c1OC the results were MITF inh 10, NOMO-1 viab 120*, PD-1 reversal 2 and Hedgehog inh 6.
For COc1ccc(CN2C(=O)C(O)(CC(=O)c3ccc4ccccc4c3)c3ccccc32)cc1OC (configuration not stated) the results were MITF inh 12 and NOMO-1 viab 61.
`C[C@@H]1CN([C@H](C)CO)C(=O)Cc2cc(NC(=O)Cc3ccccc3)ccc2O[C@@H]1CN(C)Cc1ccc(Cl)c(Cl)c1` gave MITF inh 28, NOMO-1 viab 127*, PD-1 reversal -4 and Hedgehog inh 26.
For Cc1oc2c(c1C(=O)NCCc1ccccc1)C(=O)c1ccccc1C2=O the results were MITF inh 3, NOMO-1 viab 32, PD-1 reversal 0 and Hedgehog inh -17.
Screening C[C@@H]1CN([C@H](C)CO)C(=O)c2cccc(NC(=O)c3nc4ccccc4s3)c2O[C@H]1CN(C)Cc1ccc(C(=O)Nc2ccccc2N)cc1 returned MITF inh 40, NOMO-1 viab 120* and PD-1 reversal -1.
`COc1cc(NC(=O)COc2ccc(Cl)cc2Cl)ccc1NC(=O)c1ccccc1Cl` gave MITF inh -7, NOMO-1 viab 39 and PD-1 reversal 2.
Screening COc1ccc(S(=O)(=O)Nc2ccc3c(c2)C(=O)N([C@@H](C)CO)C[C@@H](C)[C@@H](CN(C)Cc2ccc(C(=O)Nc4ccccc4N)cc2)O3)cc1 returned MITF inh 17, NOMO-1 viab 110* and PD-1 reversal 0.
For C[C@@H]1CN([C@@H](C)CO)C(=O)c2cc(NC(=O)Nc3ccc(F)cc3)ccc2O[C@H]1CN(C)C(=O)Nc1ccc(C(F)(F)F)cc1 the results were MITF inh 35, NOMO-1 viab 61, PD-1 reversal -1 and Hedgehog inh -38.
Screening C[C@H](CO)N1C[C@H](C)[C@H](CN(C)S(=O)(=O)c2ccc(Cl)cc2)Oc2c(NC(=O)Nc3ccc(F)cc3)cccc2C1=O returned MITF inh 65, NOMO-1 viab 93*, PD-1 reversal -3 and Hedgehog inh 117*.
For CC(C)(C)c1cc(C(C)(C)C)c2oc(C(=O)O)cc(=O)c2c1 the results were MITF inh -3, NOMO-1 viab -7, PD-1 reversal 0 and Hedgehog inh 3.
`C=CCn1c(SCC(=O)c2ccc(CC)cc2)nnc1-c1cccc(OC)c1` gave MITF inh -7, NOMO-1 viab 0, PD-1 reversal 0 and Hedgehog inh 1.
`CCCCC(=O)O[C@H]1CCC2C3CCc4cc(O)ccc4C3CC[C@@]21C` (some centres not stated) gave MITF inh -24, NOMO-1 viab 54 and Hedgehog inh 61.
For COC(=O)CSc1nnc(-c2cccs2)n1-c1ccc(Cl)cc1 the results were MITF inh -17, NOMO-1 viab 101* and PD-1 reversal 0.
For C[C@H]1CN([C@@H](C)CO)C(=O)Cc2cc(NC(=O)Nc3ccc(F)cc3)ccc2O[C@H]1CN(C)S(=O)(=O)c1ccc(Cl)cc1 the results were MITF inh 31, NOMO-1 viab 114*, PD-1 reversal -2 and Hedgehog inh 13.
`Cc1nc(NCC2CCCO2)c2c(C)c(C)sc2n1` (configuration not stated) gave MITF inh 49, NOMO-1 viab 26 and PD-1 reversal 1.
Cc1cc(C)cc(CC(C)CC(=O)Nc2ccccc2I)c1 (configuration not stated) was read as MITF inh 0, NOMO-1 viab 17 and PD-1 reversal -1.
CS(=O)(=O)N(CC(=O)Nc1cccc2ccccc12)c1ccc(I)cc1 was read as MITF inh -41, NOMO-1 viab 4 and PD-1 reversal 0.
O=C(Cc1ccccc1)Oc1ccc(C2SCCS2)cc1 was read as MITF inh -14, NOMO-1 viab 24, PD-1 reversal 0 and Hedgehog inh -61.
`C[C@@H]1CN([C@H](C)CO)C(=O)c2cc(NC(=O)Cc3cn(C)c4ccccc34)ccc2O[C@@H]1CN(C)Cc1ccc(Cl)c(Cl)c1` gave MITF inh 49, NOMO-1 viab 112*, PD-1 reversal -3 and Hedgehog inh 24.
Cc1ccc(S(=O)(=O)N(C)C[C@@H]2Oc3ccc(NC(=O)CCC(F)(F)F)cc3CC(=O)N([C@@H](C)CO)C[C@@H]2C)cc1 was read as MITF inh 15, NOMO-1 viab 134*, PD-1 reversal 0 and Hedgehog inh 5.
`CCOC(=O)c1c(CNC(C)C)oc2ccc(OC)cc12` gave MITF inh -6, NOMO-1 viab 12, PD-1 reversal 0 and Hedgehog inh 22.
`C=C(C)[C@@H]1Cc2c(ccc3c2O[C@H]2COc4cc(OC)c(OC)cc4[C@@]2(O)C3=O)O1` gave MITF inh 66, NOMO-1 viab 117*, PD-1 reversal -3 and Hedgehog inh 45.
C[C@H]1CN([C@@H](C)CO)C(=O)c2cc(NC(=O)Nc3ccc(C(F)(F)F)cc3)ccc2O[C@H]1CN(C)C(=O)Nc1ccc2c(c1)OCO2 was read as MITF inh -20, NOMO-1 viab 42, PD-1 reversal -1 and Hedgehog inh 12.
For OC(CNC1CCCC1)Cn1c2ccc(Cl)cc2c2cc(Cl)ccc21 (configuration not stated) the results were MITF inh 31, NOMO-1 viab 119* and PD-1 reversal -17.
For CSc1nnc(-c2ccccc2)n1-c1ccccc1 the results were MITF inh -9, NOMO-1 viab 19, PD-1 reversal 1 and Hedgehog inh -16.
Screening COc1ccc(NC(=O)Nc2ccc3c(c2)CC(=O)N([C@@H](C)CO)C[C@H](C)[C@H](CN(C)Cc2ccc(Cl)c(Cl)c2)O3)cc1 returned MITF inh 15, NOMO-1 viab 113*, PD-1 reversal 2 and Hedgehog inh inconclusive.
For CC(C)(C)c1cc(-c2cccs2)c(C#N)c(SCC(=O)Oc2ccccc2)n1 the results were MITF inh -6, NOMO-1 viab 18, PD-1 reversal -32 and Hedgehog inh 65*.

High-throughput results: PubChem BioAssay, Broad Institute
